Compound activity (PubChem)
The list is not random: actives were taken first. Their share in the collection is about 2.2%.
VLA-4 inh: inhibition in a human VLA-4 binding assay | P13612 | VLA-4 expressing cells, ligand binding flow cytometry | inhibition, % (about 7 µM as worked out from the volumes in the protocol) | 330,000 compounds, 0.2% hits | AID 2557; in the data active = inhibition above about 50%
MEKK3 PB1 HTS: MEKK3-MEK5 PB1 interaction, increase or decrease; bead-based flow cytometry, Alexa488-MEK5 binding to MEKK3; actives lie on both sides; 0 = blocked by unlabeled MEK5, 100 = vehicle; binding response (% of control), % at 10 µM; 290,000 compounds, 1.4% hits; AID 1529;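 active = binding response more than 3 SD above or below the average of its plate-row segment, actives on both sides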;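 note: Alexa488 bead fluorescence after subtracting the streptavidin-only scavenger bead signal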
Target sequence (Q99759 whole entry, looked up): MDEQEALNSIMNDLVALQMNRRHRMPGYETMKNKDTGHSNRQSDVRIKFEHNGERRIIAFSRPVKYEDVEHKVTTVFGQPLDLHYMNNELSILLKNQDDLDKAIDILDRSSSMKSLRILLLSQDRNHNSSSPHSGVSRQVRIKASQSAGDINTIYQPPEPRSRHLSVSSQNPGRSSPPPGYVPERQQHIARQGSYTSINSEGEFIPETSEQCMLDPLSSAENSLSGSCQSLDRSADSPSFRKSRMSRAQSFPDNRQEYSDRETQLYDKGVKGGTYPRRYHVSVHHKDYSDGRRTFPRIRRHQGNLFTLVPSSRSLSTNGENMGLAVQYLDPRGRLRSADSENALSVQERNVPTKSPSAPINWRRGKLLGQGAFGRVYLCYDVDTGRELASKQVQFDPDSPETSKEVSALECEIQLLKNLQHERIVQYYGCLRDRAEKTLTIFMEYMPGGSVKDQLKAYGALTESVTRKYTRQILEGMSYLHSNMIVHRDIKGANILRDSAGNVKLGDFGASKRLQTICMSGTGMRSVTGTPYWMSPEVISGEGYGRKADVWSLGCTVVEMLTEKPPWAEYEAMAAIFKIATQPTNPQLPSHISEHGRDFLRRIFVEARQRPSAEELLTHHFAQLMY
MEKK2 mut-MEK5: signal of MEK5 binding to mutant human MEKK2 PB1 domain | bead flow cytometry, Alexa488-MEK5 binding to MEKK2 mutant | percent response, % at 10 µM | 290,000 compounds, 0.35% hits | AID 1530; in the data active = percent response above about 24%, passing the limit was not always enough
MEKK2wt PB1 HTS: raises or lowers MEK5 binding to wildtype human MEKK2 PB1 domain. bead flow cytometry, Alexa488-MEK5 binding to MEKK2 WT; actives lie on both sides. 290,000 compounds, 1.1% hits. binding response (% of control), % at 10 µM. AID 1531; in the data active = binding response below about 67% or above about 130%
VLA-4 mod pick: human VLA-4 allosteric modulation in cherry picked compounds; shares compounds with VLA-4 inh; U937 cells, HUTS-21 LIBS mAb binding, flow cytometry; LDV ligand present at threefold Kd; inhibition, % at 6.7 µM; 1,300 compounds, 2% hits; in the data active = inhibition above about 40%;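 note: 0% = ligand without compound and 100% = no ligand background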
Numbers without * were called inactive; i = inactive; . = no result given.

SMILES	VLA-4 inh	MEKK3 PB1 HTS	MEKK2 mut-MEK5	MEKK2wt PB1 HTS	VLA-4 mod pick
CC[C@@H]1C=C(C(=O)O)[C@H](c2ccc(C)cc2)N1S(=O)(=O)c1ccc(C)cc1	36	.	.	.	0
COc1ccc(N2CC(C(=O)NCCc3ccc(Cl)cc3)CC2=O)cc1 (centres undefined)	23	101	1	96	.
O=C(NN1C(=O)C2C3c4ccccc4C(c4ccccc43)C2C1=O)c1ccccc1 (centres undefined)	27	127	1	109	.
CC(C)NC(=O)Cn1cc(C(=O)C(=O)N2CCOCC2)c2ccccc21	4	107	9	106	7
Cc1ccc(CNC(=O)CCCc2cn(C)c3ccccc23)cc1	42	104	3	103	5
O=C(c1cc(-c2ccncc2)nc2ccc(Br)cc12)N1CCN(c2ccccn2)CC1	1	107	-3	102	-11
O=C(Nc1nnc(-c2ccccc2F)s1)C1CCN(S(=O)(=O)c2ccc(Cl)cc2)CC1	-13	96	1	101	.
CCCCCCCCNC(=O)/C(C#N)=C/c1ccc(SC)cc1	0	106	2	106	0
CC(C)Oc1cccc(-c2cc(C(=O)N3CCN(c4ncccn4)CC3)c3ccccc3n2)c1	17	101	1	98	-2
CCOc1ccc(S(=O)(=O)Nc2cc(OC)ccc2OC)cc1	53*	97	1	99	56*
CCOc1ccccc1C(=O)NCC(=O)N1CCN(Cc2ccc3c(c2)OCO3)CC1	2	.	.	.	.
CC(OC(=O)C1CCCC1)C(=O)Nc1ncc(Cl)cc1Cl (centres undefined)	-21	.	.	.	.
CC[C@@H]1C=C(C(=O)O)[C@H](c2ccc(OC)c(OC)c2)N1S(=O)(=O)c1ccc(C)cc1	28	.	.	.	1
CCOC(=O)N1CCN(c2c(N3CCN(c4cccc(C)c4C)CC3)c(=O)c2=O)CC1	.	107	11	104	.
COc1ccc(-c2nnc3n2N=C(C)CS3)cc1	20	101	0	101	.
CC(OC(=O)c1ccccc1O)C(=O)Nc1cccc(Cl)c1 (centres undefined)	6	97	-5	94	1
N#Cc1ccccc1N1CCN(C(=O)c2ccc(NC(=O)c3ccc(Br)o3)cc2)CC1	13	.	.	.	.
COc1ccccc1NC(=O)c1c(C)oc2c1CCCC2	93*	104	2	100	4
Cc1nc(N)sc1-c1csc(NCc2ccccc2)n1	-15	106	4	105	.
CC(C)CNC(=O)C(=O)NNC(=O)c1ccco1	5	97	-11	90	.
Cc1ccc(C(=O)OCC(=O)Nc2ccc(S(N)(=O)=O)cc2)c(O)c1	5	99	0	100	6
CC(=O)Oc1ccc(NC(=O)Cc2ccccc2)c(C(=O)O)c1	52*	99	0	100	-2
COc1cc(OC)cc(C(=O)N[C@H](C(=O)OCC(=O)Nc2ccc3c(c2)OCO3)C(C)C)c1	10	.	.	.	.
O=C1c2ccccc2C(=O)N1CCC#Cc1ccc2cc(CCCO)oc(=O)c2c1	13	.	.	.	.
COC(=O)c1c(C)[nH]c(C(=O)C(C)OC(=O)C2CC2)c1C (centres undefined)	0	.	.	.	-4
SMILES	VLA-4 inh	MEKK3 PB1 HTS	MEKK2 mut-MEK5	MEKK2wt PB1 HTS	VLA-4 mod pick
COc1ccccc1CNC(=O)[C@H](C)NC(=O)C1CCN(C(=O)[C@@H](N)C(C)C)CC1	32	99	-1	96	.
COc1ccc(-c2sc3cc(OC)ccc3c2-c2ccc(OCCN3CCOCC3)cc2)cc1	.	.	.	.	0
O=C1CCN(CCCc2ccccc2)CCN1[C@H](CO)Cc1ccccc1	54*	99	-4	102	0
COc1ccc(N(CC(=O)Nc2cc(C)ccc2C)S(=O)(=O)c2c(C)[nH]c(=O)[nH]c2=O)cc1	-4	101	-7	103	-1
Cc1cccc(CN2CCc3c([nH]c4ccccc34)C2)c1	-2	101	10	106	.
CCC(=NNC(=O)c1cccc(S(=O)(=O)N2CCOCC2)c1)c1ccccc1	50*	.	.	.	6
Cc1ccc(N(Cc2ccccc2)C(=O)c2ccc(Cl)c(S(=O)(=O)N3CCOCC3)c2)cc1	1	.	.	.	.
COc1ccc(-c2cc(C(=O)N3CCN(c4cccc(C)c4C)CC3)c3ccccc3n2)cc1OC	-8	.	.	.	-2
COc1ccc(-c2cc(C3CCN(c4ccc(C(C)=O)cc4[N+](=O)[O-])CC3)[nH]n2)cc1	59*	105	3	106	16
CN1CCc2nc(SCC(=O)Nc3ccc(Cl)cc3)c(C#N)cc2C1	106*	102	23	105	-3
CSc1nc2nc(-c3ccccc3)cc(=O)n2[nH]1	93*	101	8	101	5
CCCCN(CCCC)CCn1cnc2c([nH]c3ccc(OC)cc32)c1=O	-4	104	7	103	-12
CCC(C(=O)Nc1cccc(C(F)(F)F)c1)c1ccccc1 (centres undefined)	i	104	5	108	.
Cc1ccc(C)c(N=Nc2ccc(O)c3ncccc23)c1	15	102	-10	84	.
CC1(C)O[C@@H]2[C@H](O1)[C@@H](CO)O[C@H]2n1cnc2c(=O)[nH]cnc21	0	.	.	.	.
COc1cccc(-n2c(Cc3cc(=O)[nH]c(=O)[nH]3)nnc2SCC(=O)N2CCCC2)c1	-8	78	-16	81	15
CCOC(=O)[C@H]1[C@H]2COc3ccc(C)cc3[C@@H]2N2C(=O)CN(CC3CCCO3)C(=O)[C@@]12C (some centres undefined)	5	.	.	.	.
CCN(CC)CCOCCOC(=O)C1(c2ccccc2)CCCC1	57*	106	6	111	2
Cc1cc(C)c(C)c(S(=O)(=O)NCc2ccc(C(=O)N3CCOCC3)cc2)c1C	-1	101	6	103	.
CC(=O)c1ccc(NC(=O)CN2CCC(C(=O)c3ccc(F)cc3)CC2)cc1	2	105	6	110	.
CC(C)(C)[C@@H]1C=C(C(=O)O)[C@H](c2ccc(Cl)cc2)N1S(=O)(=O)c1ccccc1	26	.	.	.	0
COc1ccc(C(=O)NC(C)c2nnc(SCC(=O)Nc3nc(C)cs3)n2C)cc1 (centres undefined)	2	104	5	108	0
CCN1CCN(CC(O)COc2ccc(C)c(C)c2)CC1 (centres undefined)	92*	94	-12	80	-4
CC1CCN(C(=O)CSc2nnc(Cc3cc(=O)[nH]c(=O)[nH]3)n2-c2ccc(Cl)cc2)CC1	-59	99	-1	97	11
COc1cccc(-n2c(Cc3cc(=O)[nH]c(=O)[nH]3)nnc2SCC(=O)N2CCC(C)CC2)c1	17	.	.	.	5
CC(C)c1ccc(C(=O)OCC(=O)NC2CCCC2)cc1	-11	104	3	105	.
COC(c1ccccc1)c1nnc(CCC(=O)N(C)Cc2cccc(-n3cccn3)c2)o1 (centres undefined)	14	99	1	96	.
